# The list is not random: actives were taken first. Their share in the collection is about 11%.
# AMA1 RON2 block = AMA1-RON2 (P. falciparum) interaction inhibition; AlphaScreen AMA1-biotinylated RON2 peptide binding; Potency, µM (doses to about 58.2 µM), without a hit: at the highest dose activity change, negative = inhibition, most hits filed as inhibitors; 0.2% of 360,000 active;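 note: 0% = vehicle wells and -100% = peptide control; nearly all actives have a fitted effect of over 45% in size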
#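 AMA1 (3D7) with his tag at 25 nM final met compounds first, then biotinylated RON2 peptide at 25 nM; detection used donor plus acceptor beads, 10 µg/mL apiece, read by AlphaScreen after 30 min at room temperature.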
# AmpC inh detg = blocks E. coli AmpC beta-lactamase in detergent assay | P00811 | AmpC hydrolysis of nitrocefin, absorbance 480 nm, 0.01% Triton | Potency, µM (series often up to 114 µM), without a hit: at the highest dose activity change, negative = inhibition, most hits filed as inhibitors | 0.041% of 370,000 active | AID 485294;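 note: 0% = no-compound wells and -100% = no-enzyme wells; nearly all actives have a fitted effect of over 25% in size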
# Target sequence (P00811 whole entry, looked up): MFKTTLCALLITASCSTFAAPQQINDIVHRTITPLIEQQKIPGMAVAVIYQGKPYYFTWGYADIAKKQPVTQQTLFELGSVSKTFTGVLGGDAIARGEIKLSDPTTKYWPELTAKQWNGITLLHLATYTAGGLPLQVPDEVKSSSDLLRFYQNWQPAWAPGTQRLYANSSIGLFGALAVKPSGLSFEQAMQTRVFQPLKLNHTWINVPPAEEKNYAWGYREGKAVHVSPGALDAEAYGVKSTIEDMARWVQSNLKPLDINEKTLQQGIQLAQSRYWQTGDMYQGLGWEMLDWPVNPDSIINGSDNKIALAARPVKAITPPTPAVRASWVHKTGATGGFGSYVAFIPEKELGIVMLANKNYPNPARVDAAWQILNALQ
#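 20 mM phosphate pH 7.0 + 0.01% (detergent screen) or 0.0001% Triton X-100; 5.3 nM AmpC reagent; cpd preinc 15 min RT; nitrocefin (800 uM stock) to start; A480 q20 s × 4 min; Activity was normalised to no-enzyme and no-compound control wells.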
# HCV inhibitor = HCV inhibition. AID 651820. Huh7.5.1 HCVcc-Cre infection, luciferase reporter, 44 h. Potency, µM (series often up to 41.8 µM), without a hit: at the top dose activity change, negative = inhibition, hits mostly inhibitors. 3.4% of 340,000 active
#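 Compounds are dispensed onto cells plated 4 h earlier at 1,000 per well, with HCVcc-Cre virus (about 0.5 moi) added next. Following 44 h of culture, luminescent signal is measured for 15 sec after 15 min with substrate at room temperature.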
# Pf growth 96h = P. falciparum growth inhibition at 96 hour, primary screen for plastid delayed-death inhibitors; 6.9% of 320,000 active; AID 504834; P. falciparum luciferase reporter growth, 96 h; Potency, µM (highest dose often 28.7 µM), without a hit: at the top dose activity change, negative = inhibition, usual class: inhibitors
#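 Infected RBCs, 2% Hct / 0.05% parasitemia final; luciferase-reporter P. falciparum; cpd 96 h, 37 C, 5% CO2; luciferase detection reagent; luminescence.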
# AmpC inh no detg = inhibitors of E. coli AmpC beta-lactamase without detergent; 0.52% of 330,000 active; AmpC nitrocefin hydrolysis, absorbance 480 nm, 0.0001% Triton; Potency, µM (doses to about 57.1 µM), for the others: at the top dose activity change, negative = inhibition, usual class: inhibitors;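 note: plate controls were no compound for no effect and no enzyme for full effect; nearly all actives have a fitted effect of over 20% in size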
#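 20 mM phosphate pH 7.0 + 0.01% (detergent screen) or 0.0001% Triton X-100; 5.3 nM AmpC reagent; cpd preinc 15 min RT; nitrocefin (800 uM stock) to start; A480 q20 s × 4 min; Activity was normalised to no-enzyme and no-compound control wells.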
# Pf growth 48h = inhibits P. falciparum growth in the first generation, 48 h; 5.9% of 310,000 active; P. falciparum luciferase growth in erythrocytes, 48 h; Potency, µM (highest dose often 28.7 µM), for the others: at the top dose activity change, negative = inhibition, hits mostly inhibitors
#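 Read-out is firefly luciferase luminescence from an integrated reporter in P. falciparum, so falling signal marks reduced parasite growth. Infected erythrocytes were at 2% hematocrit and 0.1% parasitemia (final) in Albumax-supplemented RPMI 1640.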
# Starred values were filed as active, the others as inactive; u = inconclusive; x = no result given; [ ] = another dose, or the depositor's remark. Calls come from the whole dose curve; as a rule, active = well fitted curve in the direction sought with a large enough effect; inconclusive = small, poorly fitted or top-dose-only effect, or another doubt; inactive = no such curve, though single readings can be large; an effect the other way counts as inactive or inconclusive. Unless noted, % is set by controls: 0 for no effect and ±100 for the full control effect; potency is the fitted concentration of half-maximal effect.
SMILES,AMA1 RON2 block,AmpC inh detg,HCV inhibitor,Pf growth 96h,AmpC inh no detg,Pf growth 48h
COc1cc(CNCCN2CCOCC2)ccc1OCc1ccc(Cl)cc1,-6%,0%,7.1µM*,u,22%,x
CCN(CC)C(=O)CSc1nnc(-c2cc3ccccc3cc2O)n1CC,2%,u,u,-10%,41%,8.3µM*
CCn1c(SCC(=O)N2CCC(C)CC2)nnc1-c1ccccc1O,x,4%,x,x,x,x
COc1cc(NC(=O)N2CCN(c3cc(-c4noc(C)n4)ccc3C)CC2)cc(OC)c1OC,x,2%,x,x,x,x
CCCCn1c(=O)c(C(=O)NCc2ccc(Cl)cc2)c(O)c2ccccc21,-4%,-14%,u,u,-37%,u
COc1ccc(C(=O)Nc2cccc(-c3nc4ncccc4o3)c2C)cc1OC,3%,-2%,10%,3.7µM*,-4%,1%
O=C(/C=C/c1ccc([N+](=O)[O-])cc1)c1ccccc(=O)c1O,44%,x,7.9µM*,x,x,x
CCc1cc(C(=O)NNC(=S)NC2CCCCC2)cs1,127%,3%,u,-100%,u,153%
O=C(C1CCN(Cc2ccc(OCc3ccccc3)cc2)CC1)N1CCCC1,-16%,-4%,-24%,x,48%,-10%
O=C(c1cc(-c2ccncc2)nc2ccccc12)N1CCN(S(=O)(=O)/C=C/c2ccccc2)CC1,12%,9%,-25%,u,138%,1.9µM*
S=c1[nH]nc(-c2ccc3ccccc3n2)n1-c1ccc(Cl)cc1,49%,u,40%,0.59µM*,-36%,7%
CCSc1nc2nn(-c3ccccc3)c(=O)c-2c2n1CCCCC2,-5%,-11%,-11%,x,-15%,-19%
O=C(CN1C(=O)c2cccc3cccc1c23)NCc1ccc2c(c1)OCO2,1%,-11%,-18%,x,-43%,x
CCOc1cccc2sc(N(CCN(C)C)C(=O)CCS(=O)(=O)c3ccccc3)nc12,1%,x,22%,x,x,x
CCOc1ccc(CN2CCN(C(=O)c3cccc(F)c3)CC2)cc1,-22%,-3%,11µM*,-15%,29%,-2%
c1cnc2c(OCc3nc4ccccc4[nH]3)cccc2c1,-6%,u,-9%,8.3µM*,-46%,53%
Nc1ccc(Cl)c[n+]1Cc1cccc2cccnc12,-7%,1%,-5%,u,-12%,10µM*
CCCOc1ccc(/C=N/Nc2cc(N3CCOCC3)ncn2)c(O)c1,78%,-13%,u,-6%,32%,2.1µM*
COCCN=c1scc(-c2cc(OC)c(OC)c(OC)c2)n1/N=C/c1c(C)[nH]c2ccccc12,-3%[11.6 µM],-10%,8.9µM*,2.6µM*,170%,7.4µM*
Cc1ccc(S(=O)(=O)NCCc2csc(-c3cccc(F)c3)n2)cc1,x,19%,x,x,x,x
CCOc1ccc(S(=O)(=O)N2CCCCC2)cc1NC(=O)Cc1cccc(C(F)(F)F)c1,-6%,4%,u,9.3µM*,-18%,u
COc1ccc(-c2[nH]ncc2CNC(C)Cc2ccsc2)c(F)c1 (centres undefined),7%,4%,-5%,4.7µM*,-18%,-21%
COc1ccc(Cl)cc1NC(=O)Cn1c(=O)c(-c2ccccc2NC(C)=O)nc2ccccc21,x,21%,x,x,x,x
COc1ccc(-n2cc(-c3ccccc3)nc2SCC(=O)Nc2ccccc2)cc1Cl,x,12%,x,x,x,x
CCOC(=O)c1c(S(=O)(=O)N2CCN(c3cc(Cl)ccc3C)CC2)c(C)n(C)c1C,x,16%,x,x,x,x
SMILES,AMA1 RON2 block,AmpC inh detg,HCV inhibitor,Pf growth 96h,AmpC inh no detg,Pf growth 48h
Cc1ccc(-c2nnc(NCc3nc4ccccc4[nH]3)c3ccccc23)cc1S(=O)(=O)N(C)C,1%,0%,u,u,-5%,13µM*
COc1ccc(OC[C@@H](O)CNC(=O)c2cccc3c2C(=O)c2ccc(Cl)cc2S3(=O)=O)cc1,36%,1%,11%,2.1µM*,141%,u
COc1ccc(-c2cc(C(=O)OC(C)C(=O)c3ccccc3)c3cccc(Cl)c3n2)cc1 (centres undefined),x,6%,x,x,x,x
CC[C@H](CO)Nc1nc(Nc2cccc(Cl)c2)c2ncn(C(C)C)c2n1,-2%,-8%,u,5.2µM*,103%,12µM*
Cc1ccc(CSc2nnc3c(n2)OC2(Nc4ccccc4-3)C(=O)Nc3ccc(F)cc32)cc1 (centres undefined),-17%,-13%,16%,-8%,u,-6%
Cn1c(=O)c2c(nc(N3CCOCC3)n2Cc2cccc(Br)c2)n(C)c1=O,x,20%,x,x,x,x
Cc1ccc(/C=C(\NC(=O)c2ccc(C)cc2)c2nc(=S)[nH][nH]2)cc1,102%,-1%,-3%,0%,-27%,72%
COCCNC(=O)c1cccc(OC2CCN(Cc3ccccc3C)CC2)c1,-6%,2%,-10%,1.5µM*,15%,-4%
COCCCn1c(=O)c2ccccc2n(Cc2cc(C(=O)OC)ccc2OC)c1=O,-8%,-10%,-3%,15%,128%,7.4µM*
COc1ccc(-n2c(=O)c3c4c(sc3n(CC(=O)NCc3ccco3)c2=O)CCC4)c(OC)c1,-19%,-5%,13µM*,6%,72%,u
O=C(CN1C(=O)c2cccc3cccc(c23)C1=O)N1CCN(Cc2ccc3c(c2)OCO3)CC1,-13%,1%,22µM*,-7%,85%,-15%
CCOC(=O)C1CCCN(S(=O)(=O)c2cc3c(cc2C)NC(=O)CO3)C1 (centres undefined),x,24%,x,x,x,x
COc1ccc(C)c2sc(NC(=O)CCS(=O)(=O)c3ccccc3)nc12,-12%,4%,u,5.2µM*,28%,-21%
CCCC(C)C1(CC)C(=O)NC(=Nc2ccccc2OC)NC1=O (centres undefined),-1%,1%,-2%,10µM*,-32%,-2%
CCCCc1ccc(NS(=O)(=O)c2ccc(N3CCCCS3(=O)=O)cc2)cc1,x,8%,x,x,x,x
COc1cc(C2Nc3cccc4cccc(c34)N2)ccc1OC(C)=O,11%,-11%,u,x,-22%,0%
COc1ccccc1NC(=O)NCc1ccco1,18%,u,u,-4%,-26%,10%
COc1ccccc1NC(=O)c1ccc(NC(=O)CN2CCCC2)cc1,13%,3%,u,11%,-25%,1%
CCOC(=O)c1c(C)n(-c2ccccc2)c2ccc(O)cc12,9%,-4%,10µM*,5.9µM*,50%,u
Cc1cc(=O)n(Cc2cccc(Cl)c2)c2c1c(C)nn2-c1ccccc1,x,2%,x,x,x,x
COc1ccc(SCc2cc(=O)c3cc(Cl)ccc3[nH]2)cc1,x,15%,x,x,x,x

# Screening data from PubChem.
